Source: PubChem BioAssay (NCATS)
Records with an inconclusive call do not appear. A call without a number means that no potency is given here. Active and inactive are the calls of the source. Calls come from the whole dose curve; as a rule, active = well fitted inhibition curve with a large enough effect; inconclusive = small, poorly fitted or top-dose-only effect; inactive = flat fitted curve, though single readings scatter.

System: Zika virus NS2B-NS3 protease
Experiment: Primary screen GU AMC qHTS for Zika virus inhibitors (AID 1347154); note: nearly all actives have a fitted effect of over 70% in size
Procedure, shortened: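 Fluorogenic AMC-substrate cleavage by noncovalent NS2B-NS3 protease complex (25 nM, pH 8.0 Tris buffer with Tween 20) followed for 15 minutes at room temperature (~20% conversion). Percent inhibition from ex340/em450 signal change, fitted by 4-parameter Hill equation.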
Potency is the fitted concentration of half-maximal effect.

Row | Structure (SMILES) | Potency
1 | C[C@]12CC[C@H](O)CC1=CC[C@H]1[C@H]3CCC(=O)[C@@]3(C)CC[C@@H]12 | inactive
2 | C[C@H]([C@H](O)CCC(C)(C)O)[C@H]1CC[C@@]2(O)C3=CC(=O)[C@@H]4C[C@@H](O)[C@@H](O)C[C@]4(C)[C@@H]3CC[C@]12C | inactive
3 | O=[N+]([O-])c1ccc([As](=O)(O)O)cc1 | inactive
4 | CCO/N=C(\CC)C1=C(O)CC(c2c(C)cc(C)cc2C)CC1=O (centres undefined) | inactive
5 | CCOCCOC(C)=O | inactive
6 | O=C(O)COc1ccccc1 | inactive
7 | CCOP(=O)(NC(C)C)Oc1ccc(SC)c(C)c1 (centres undefined) | inactive
8 | COc1ccc(CC2NCCc3cc(OC)c(OC)cc32)cc1OC (centres undefined) | inactive
9 | CN(C)NC(=O)CCC(=O)O | inactive
10 | CCCCC(CC)COC(=O)c1ccccc1C(=O)OCC(CC)CCCC (centres undefined) | inactive
11 | C#C[C@]1(O)C=C[C@@H]2[C@@H]3CCC4=CC(=O)CC[C@@H]4[C@H]3CC[C@@]21CC | inactive
12 | C=CC(=O)NCNC(=O)C=C | inactive
13 | CSCC[C@@H](NC(=O)[C@@H](Cc1ccccc1)NC(=O)CNC(=O)CNC(=O)[C@@H](N)Cc1ccc(O)cc1)C(=O)O | inactive
14 | COc1ccc(N(C(=O)Oc2c(C)cccc2C)c2ccnc(Nc3ccc(N4CCN(C)CC4)cc3)n2)c(OC)c1 | inactive
15 | COc1cccc2c1[C@]13CCN(CC4CC4)[C@H](C2)[C@]1(OC)CCC(=O)C3 | inactive
16 | O=C(Oc1ccc([N+](=O)[O-])cc1)N1CCC(C(O)(c2ccc3c(c2)OCO3)c2ccc3c(c2)OCO3)CC1 | inactive
17 | CCCCOC(=O)c1ccccc1C(=O)OCc1ccccc1 | inactive
18 | CC(C)[C@]12O[C@H]1[C@@H]1O[C@]13[C@]1(O[C@H]1C[C@H]1C4=C(CC[C@@]13C)C(=O)OC4)[C@@H]2O | inactive
19 | CC(C)(C)[C@]1(O)C[C@@H]2OC(=O)C[C@@]23C(=O)O[C@@H]2OC(=O)[C@H](O)C213 (some centres undefined) | inactive
20 | Clc1ccccc1C(c1ccccc1)(c1ccccc1)n1cccn1 | inactive
21 | COC(=O)c1cncn1C(C)c1ccccc1 (centres undefined) | inactive
22 | CN[C@@H]1Cc2cccc3[nH]c(=O)n(c23)C1 | inactive
23 | C[C@]12CCC(=O)C(O)=C1CC[C@@H]1[C@H]3CCC(=O)[C@@]3(C)CC[C@@H]12 | inactive
24 | Nc1ccc([N+](=O)[O-])cc1 | inactive
25 | CC[N+]1(CCOC(=O)C(O)(c2ccccc2)c2ccccc2)CCCCC1 | inactive
26 | O=C(O)CNC(=O)c1c(O)c2ccccc2n(Cc2ccccc2)c1=O | inactive
27 | CO/C=C(/C(=O)OC)c1ccccc1Oc1cc(Oc2ccccc2C#N)ncn1 | inactive

Row | Structure (SMILES) | Potency
28 | CN1CCN(c2ccc([N+](=O)[O-])c3no[n+]([O-])c23)CC1 | inactive
29 | O=C(Nc1ccccc1-c1ccc(Cl)cc1)c1cccnc1Cl | inactive
30 | C1CCC(NC2CCCCC2)CC1 | inactive
31 | OCCCBr | inactive
32 | Oc1ccc2c3c1O[C@H]1[C@@H](O)C=C[C@H]4[C@@H](C2)NCC[C@@]341 | inactive
33 | c1cc2ccc3cccc4ccc(c1)c2c34 | 17.3 µM (active)
34 | CCOC(=O)c1c(C(C#N)=CN)c2ccc(Cl)c(Cl)c2n1C | inactive
35 | C=C1C[C@H]2[C@H]3CCC(=O)[C@@]3(C)CC[C@@H]2[C@@]2(C)C=CC(=O)C=C12 | inactive
36 | CC(C)(C)NC[C@H](O)c1ccc(O)cc1Cl | inactive
37 | C[C@](O)(COc1ccc(C#N)cc1)C(=O)Nc1ccc(C#N)c(C(F)(F)F)c1 | inactive
38 | CC1(C)CC/C(=C/c2ccc(Cl)cc2)C1(O)Cn1cncn1 (centres undefined) | inactive
39 | Cc1c(C(=O)c2cccc3ccccc23)c2cccc3c2n1[C@H](CN1CCOCC1)CO3 | inactive
40 | CCC(=O)O[C@@H]1C=C2CCC3C(CCC4(C)C3CC[C@@H]4OC(=O)CC)C2CC1 (some centres undefined) | inactive
41 | CC(C)NCC(O)c1ccc([N+](=O)[O-])cc1 (centres undefined) | inactive
42 | O=C(N[C@@H](COc1ccc2[nH]c(=O)[nH]c2c1)c1ccccc1)c1cccn(Cc2ccc(F)c(F)c2)c1=O | inactive
43 | C[C@@H]1CC[C@H]2[C@@H](C)C(=O)O[C@@H]3O[C@@]4(C)CC[C@H]1[C@]32OO4 | inactive
44 | CC(N[C@H]1C[C@H]1c1ccccc1)c1ccc2c(c1)OCCO2 (some centres undefined) | inactive
45 | Nc1ccc(Cl)cc1 | inactive
46 | c1ccc2c(CN3CCNCC3)cccc2c1 | inactive
47 | CC(=O)O[C@@]12CO[C@H]1C[C@H](O)[C@@]1(C)C(=O)[C@H](O)C3=C(C)[C@@H](O)C[C@@](O)([C@@H](OC(=O)c4ccccc4)[C@@H]21)C3(C)C | inactive
48 | CC(C)N(CCNC(=O)CN1CCCC1=O)C(C)C | inactive
49 | CCC1(CCC(C)C)C(=O)NC(=O)NC1=O | inactive
50 | COCCOCCO | inactive
51 | CN[C@@H](C)[C@H](O)c1ccccc1 | inactive
52 | O=S(=O)(O)C(F)(F)C(F)(F)C(F)(F)C(F)(F)F | inactive
53 | c1cc2c(cc1[C@H]1OC[C@H]3[C@H]1CO[C@H]3c1ccc3c(c1)OCO3)OCO2 | inactive
54 | C=C[C@@H]1CN2CCC1C[C@@H]2[C@@H](O)c1ccnc2ccccc12 (some centres undefined) | inactive
